The full data set covers some 7,900 targets. This sample favours those with a hit. About 0.6% of all pairs of compound and target were hits. Unmarked numbers belong to inactive results.
Key:
Assay in all cases: log2 fold change, soluble protein after heating vs DMSO (PISA); higher = thermal stabilisation; K562 cells, 10 uM, 30 min; active = over 0.2 and 3.5 SD of the protein, either way, in both replicates (recomputed)
[1] = compound: NC(=O)Nc1cc(-c2cccc(F)c2)sc1C(=O)N[C@H]1CCCNC1
Outline: (§1)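 K562 cells at 2×10^6 cells/mL were given 10 μM compound for 30 min. Aliquots then went through 3 min of heating across 48°C-58°C, were pooled, and were extracted in PBS with 0.5% NP-40 at 4°C, and the supernatant after 21,000xg for 90 min was quantified by TMTpro 16plex LC-MS/MS with channel sums equalised. Thermal stability relative to control samples, from duplicates, is given as log2 fold change.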

[2] = compound: NC(=O)c1cnc(N[C@@H]2CCCC[C@@H]2N)nc1Nc1cccc(-n2nccn2)c1
Outline: as §1

[3] = compound: NC1(c2ccc(-c3nc4ccn5c(=O)[nH]nc5c4cc3-c3ccccc3)cc2)CCC1
Outline: as §1

[4] = compound: NCC(=O)Nc1ccc(-n2nc(C(F)(F)F)cc2-c2ccc3c(ccc4ccccc43)c2)cc1
Outline: as §1

[5] = compound: Nc1ccccc1NC(=O)c1ccc(CNC(=O)OCc2cccnc2)cc1 [entinostat]
Outline: as §1

[6] = compound: O=C(CCCCCCC(=O)Nc1ccccc1)NO [vorinostat]
Outline: as §1

[7] = compound: O=C(O)c1ccc2c(c1)nc(Nc1cccc(Cl)c1)c1ccncc12 [silmitasertib]
Outline: as §1

[8] = compound: O=C(CCCCCCNC(=O)c1cnc(N(c2ccccc2)c2ccccc2Cl)nc1)NO [citarinostat]
Outline: as §1

[9] = compound: O=C1NC(=O)C(c2cnc3ccccn23)=C1c1cn2c3c(cc(F)cc13)CN(C(=O)N1CCCCC1)CC2
Outline: as §1

[10] = compound: c1cc(OCCN2CCCCC2)cc(-c2n[nH]c3ccc(-c4nnc[nH]4)cc23)c1
Outline: as §1

[11] = compound: c1cn2cc(-c3ccc4cn[nH]c4c3)nc(Nc3ccc(N4CCOCC4)cc3)c2n1 [entospletinib]
Outline: as §1

Chain of UniProt Q14442 (Q14442 whole entry, looked up): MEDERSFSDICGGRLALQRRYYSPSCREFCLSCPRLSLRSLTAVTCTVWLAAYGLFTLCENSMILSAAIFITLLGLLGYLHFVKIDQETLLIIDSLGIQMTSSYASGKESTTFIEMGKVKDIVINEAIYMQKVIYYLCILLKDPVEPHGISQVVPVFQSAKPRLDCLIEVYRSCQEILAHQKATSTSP
Chain of UniProt Q9NW08 (Q9NW08 whole entry, looked up): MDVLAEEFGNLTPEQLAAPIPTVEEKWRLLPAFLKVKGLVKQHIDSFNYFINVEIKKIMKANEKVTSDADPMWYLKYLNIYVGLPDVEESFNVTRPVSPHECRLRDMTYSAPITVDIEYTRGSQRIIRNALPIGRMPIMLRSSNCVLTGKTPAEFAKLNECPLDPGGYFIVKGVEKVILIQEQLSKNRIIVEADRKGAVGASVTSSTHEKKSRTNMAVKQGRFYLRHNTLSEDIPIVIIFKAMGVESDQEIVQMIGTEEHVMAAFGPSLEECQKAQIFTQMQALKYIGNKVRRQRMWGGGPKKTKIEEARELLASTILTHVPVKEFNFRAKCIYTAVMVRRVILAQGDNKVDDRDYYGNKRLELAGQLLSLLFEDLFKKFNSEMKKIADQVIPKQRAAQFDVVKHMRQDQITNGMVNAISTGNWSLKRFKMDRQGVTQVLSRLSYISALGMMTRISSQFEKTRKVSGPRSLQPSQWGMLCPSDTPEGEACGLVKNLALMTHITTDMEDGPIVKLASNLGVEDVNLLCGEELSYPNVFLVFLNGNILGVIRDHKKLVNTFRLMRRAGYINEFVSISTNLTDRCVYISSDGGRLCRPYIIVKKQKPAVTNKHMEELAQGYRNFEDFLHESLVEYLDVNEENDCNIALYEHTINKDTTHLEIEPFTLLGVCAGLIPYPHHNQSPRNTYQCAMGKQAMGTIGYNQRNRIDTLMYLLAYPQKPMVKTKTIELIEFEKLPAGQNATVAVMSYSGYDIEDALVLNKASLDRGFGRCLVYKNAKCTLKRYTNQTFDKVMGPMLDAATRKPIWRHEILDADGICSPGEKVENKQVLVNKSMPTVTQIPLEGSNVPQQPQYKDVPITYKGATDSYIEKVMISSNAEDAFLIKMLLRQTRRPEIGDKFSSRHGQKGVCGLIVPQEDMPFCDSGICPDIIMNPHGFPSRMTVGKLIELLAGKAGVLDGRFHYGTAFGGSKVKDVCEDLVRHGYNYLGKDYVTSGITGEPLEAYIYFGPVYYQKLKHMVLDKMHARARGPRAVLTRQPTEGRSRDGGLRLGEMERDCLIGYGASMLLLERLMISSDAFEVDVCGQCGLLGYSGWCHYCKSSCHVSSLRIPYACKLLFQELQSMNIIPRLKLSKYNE
Chain of UniProt Q96RV3 (Q96RV3 whole entry, looked up): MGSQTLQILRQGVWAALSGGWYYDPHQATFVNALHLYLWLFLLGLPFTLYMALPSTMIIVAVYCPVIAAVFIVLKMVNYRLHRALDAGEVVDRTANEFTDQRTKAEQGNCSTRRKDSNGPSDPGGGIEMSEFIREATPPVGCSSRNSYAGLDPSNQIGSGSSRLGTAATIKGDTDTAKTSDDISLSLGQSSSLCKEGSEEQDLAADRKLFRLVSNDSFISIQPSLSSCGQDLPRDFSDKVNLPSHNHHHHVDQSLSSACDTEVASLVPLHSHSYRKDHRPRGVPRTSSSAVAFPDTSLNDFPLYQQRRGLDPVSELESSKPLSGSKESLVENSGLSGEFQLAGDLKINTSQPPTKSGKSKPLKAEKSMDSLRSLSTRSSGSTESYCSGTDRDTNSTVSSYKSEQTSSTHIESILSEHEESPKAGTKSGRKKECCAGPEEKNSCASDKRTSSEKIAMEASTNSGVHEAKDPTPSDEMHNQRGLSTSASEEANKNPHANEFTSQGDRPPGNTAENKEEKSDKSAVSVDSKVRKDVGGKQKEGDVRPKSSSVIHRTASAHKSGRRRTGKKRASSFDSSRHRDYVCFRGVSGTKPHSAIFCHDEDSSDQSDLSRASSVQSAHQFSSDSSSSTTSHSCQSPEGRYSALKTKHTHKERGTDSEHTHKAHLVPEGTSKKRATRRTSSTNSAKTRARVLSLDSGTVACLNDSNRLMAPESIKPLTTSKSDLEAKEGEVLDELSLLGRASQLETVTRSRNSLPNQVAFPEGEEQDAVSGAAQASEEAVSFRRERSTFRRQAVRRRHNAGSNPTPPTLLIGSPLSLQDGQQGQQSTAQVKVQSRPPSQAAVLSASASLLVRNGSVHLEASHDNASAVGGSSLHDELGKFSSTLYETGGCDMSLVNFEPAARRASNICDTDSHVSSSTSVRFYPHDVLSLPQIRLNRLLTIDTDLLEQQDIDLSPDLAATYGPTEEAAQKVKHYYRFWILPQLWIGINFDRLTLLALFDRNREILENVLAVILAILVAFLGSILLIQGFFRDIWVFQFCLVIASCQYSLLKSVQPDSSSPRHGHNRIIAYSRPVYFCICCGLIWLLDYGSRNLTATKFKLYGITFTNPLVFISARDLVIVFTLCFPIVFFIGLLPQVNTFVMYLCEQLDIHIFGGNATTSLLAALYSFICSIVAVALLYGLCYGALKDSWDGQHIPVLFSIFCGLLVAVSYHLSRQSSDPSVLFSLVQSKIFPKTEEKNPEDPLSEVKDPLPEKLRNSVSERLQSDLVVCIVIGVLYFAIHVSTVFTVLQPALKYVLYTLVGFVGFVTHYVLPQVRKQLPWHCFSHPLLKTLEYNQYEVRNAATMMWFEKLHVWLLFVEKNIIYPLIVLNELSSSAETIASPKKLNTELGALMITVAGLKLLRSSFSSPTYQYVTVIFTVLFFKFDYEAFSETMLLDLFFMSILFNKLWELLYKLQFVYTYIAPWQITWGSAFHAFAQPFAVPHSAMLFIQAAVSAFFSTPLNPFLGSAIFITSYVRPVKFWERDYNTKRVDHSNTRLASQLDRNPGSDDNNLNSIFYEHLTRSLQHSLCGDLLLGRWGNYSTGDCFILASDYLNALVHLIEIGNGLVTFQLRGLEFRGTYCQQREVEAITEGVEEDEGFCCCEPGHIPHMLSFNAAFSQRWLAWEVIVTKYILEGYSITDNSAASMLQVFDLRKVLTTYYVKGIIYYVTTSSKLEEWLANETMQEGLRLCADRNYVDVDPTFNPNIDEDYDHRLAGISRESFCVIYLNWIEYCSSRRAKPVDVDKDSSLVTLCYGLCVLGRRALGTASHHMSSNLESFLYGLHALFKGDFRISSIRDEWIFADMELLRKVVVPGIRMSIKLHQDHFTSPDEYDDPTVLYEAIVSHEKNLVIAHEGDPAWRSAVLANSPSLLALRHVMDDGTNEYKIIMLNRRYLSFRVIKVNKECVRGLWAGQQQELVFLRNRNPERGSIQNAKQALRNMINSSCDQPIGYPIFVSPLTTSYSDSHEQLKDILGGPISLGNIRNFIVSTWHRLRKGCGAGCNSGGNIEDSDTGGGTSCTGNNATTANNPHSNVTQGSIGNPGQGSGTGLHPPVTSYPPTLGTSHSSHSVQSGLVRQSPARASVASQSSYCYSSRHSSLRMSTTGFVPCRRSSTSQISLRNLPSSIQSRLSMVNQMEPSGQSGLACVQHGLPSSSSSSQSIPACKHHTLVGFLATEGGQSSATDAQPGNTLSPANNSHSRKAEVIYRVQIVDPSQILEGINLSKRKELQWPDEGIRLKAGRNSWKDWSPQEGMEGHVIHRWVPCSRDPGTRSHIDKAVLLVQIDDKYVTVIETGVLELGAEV
Chain of UniProt P28065 (P28065 whole entry, looked up): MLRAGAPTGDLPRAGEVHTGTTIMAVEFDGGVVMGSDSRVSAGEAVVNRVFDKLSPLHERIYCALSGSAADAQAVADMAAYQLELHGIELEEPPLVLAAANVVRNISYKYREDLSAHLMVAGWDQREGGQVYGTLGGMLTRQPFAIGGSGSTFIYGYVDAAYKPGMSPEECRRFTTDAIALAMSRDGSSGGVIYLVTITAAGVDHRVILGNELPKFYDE
Chain of UniProt P27986 (P27986 whole entry, looked up): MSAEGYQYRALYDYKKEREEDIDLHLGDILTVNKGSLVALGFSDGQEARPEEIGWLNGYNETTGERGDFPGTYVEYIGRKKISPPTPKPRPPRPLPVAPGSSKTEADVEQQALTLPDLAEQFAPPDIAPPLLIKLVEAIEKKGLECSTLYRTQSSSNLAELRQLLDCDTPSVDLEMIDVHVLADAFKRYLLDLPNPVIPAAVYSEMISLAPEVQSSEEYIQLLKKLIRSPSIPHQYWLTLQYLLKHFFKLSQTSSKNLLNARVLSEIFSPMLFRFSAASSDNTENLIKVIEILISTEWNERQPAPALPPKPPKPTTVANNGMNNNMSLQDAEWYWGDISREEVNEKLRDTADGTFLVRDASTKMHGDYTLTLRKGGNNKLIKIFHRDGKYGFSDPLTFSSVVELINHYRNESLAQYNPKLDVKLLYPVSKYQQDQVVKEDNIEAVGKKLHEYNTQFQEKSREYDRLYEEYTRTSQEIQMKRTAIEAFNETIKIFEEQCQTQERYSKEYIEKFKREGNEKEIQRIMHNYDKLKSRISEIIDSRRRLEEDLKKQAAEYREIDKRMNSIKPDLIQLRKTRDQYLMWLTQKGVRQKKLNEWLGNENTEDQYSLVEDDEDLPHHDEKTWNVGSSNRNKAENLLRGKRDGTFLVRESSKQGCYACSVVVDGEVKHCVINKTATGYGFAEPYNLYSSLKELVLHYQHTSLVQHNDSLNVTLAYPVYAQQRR
Chain of UniProt Q12974 (Q12974 whole entry, looked up): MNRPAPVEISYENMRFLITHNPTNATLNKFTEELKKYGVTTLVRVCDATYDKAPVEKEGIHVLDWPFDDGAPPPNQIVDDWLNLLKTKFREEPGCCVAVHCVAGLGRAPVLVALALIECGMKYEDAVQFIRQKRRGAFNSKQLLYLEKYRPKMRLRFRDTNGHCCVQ
Chain of UniProt O43924 (O43924 whole entry, looked up): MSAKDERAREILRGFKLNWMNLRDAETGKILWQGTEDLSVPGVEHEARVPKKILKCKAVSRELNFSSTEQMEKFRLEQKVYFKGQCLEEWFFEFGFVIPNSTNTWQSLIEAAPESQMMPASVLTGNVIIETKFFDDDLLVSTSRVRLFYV

| Target | log2 fold change [1] | log2 fold change [2] | log2 fold change [3] | log2 fold change [4] | log2 fold change [5] | log2 fold change [6] | log2 fold change [7] | log2 fold change [8] | log2 fold change [9] | log2 fold change [10] | log2 fold change [11] |
| --- | --- | --- | --- | --- | --- | --- | --- | --- | --- | --- | --- |
| PRKD3 (UniProt O94806) | -0.565 | -0.263 | -0.285 | -0.213 | 0.34 | 0.096 | 0.021 | – | – | – | – |
| PTP4A2 (UniProt Q12974) | -0.161 | -0.286 | 0.079 | -0.023 | 0.011 | – | 0.052 | 0.016 | -0.168 | -0.045 | -0.019 |
| POLR2M (UniProt Q6EEV4) | 0.027 | -0.09 | -0.065 | -0.056 | -0.148 | – | 0.03 | 0.029 | -0.122 | -0.009 | 0.056 |
| PSMD13 (UniProt Q9UNM6) | -0.049 | 0.015 | -0.044 | 0.006 | -0.018 | 0.001 | 0.033 | -0.017 | 0.044 | -0.108 | 0.049 |
| POLR3B (UniProt Q9NW08) | -0.05 | 0.017 | -0.124 | -0.009 | -0.014 | 0.088 | 0.111 | -0.022 | 0.104 | -0.047 | 0 |
| PSMD6 (UniProt Q15008) | -0.028 | 0.037 | -0.024 | 0.082 | -0.045 | -0.001 | 0.011 | -0.017 | 0.039 | -0.063 | 0.058 |
| PTK2B (UniProt Q14289) | 0.076 | 0.091 | -0.13 | -0.092 | 0.128 | 0.011 | 0.054 | – | 0.072 | – | – |
| PCYT1A (UniProt P49585) | -0.015 | -0.093 | -0.234 | -0.066 | 0.033 | 0.086 | 0.022 | 0.081 | -0.06 | -0.002 | 0.017 |
| PDE6D (UniProt O43924) | 0.001 | -0.113 | 0.122 | 0.025 | 0.125 | -0.007 | 0.077 | – | 0.009 | – | – |
| POTEI (UniProt P0CG38) | -0.058 | 0.061 | 0.139 | 0.124 | -0.004 | -0.016 | -0.03 | -0.009 | -0.053 | -0.004 | -0.074 |
| PHKG2 (UniProt P15735) | 0.417 (active) | 0.088 | -0.064 | -0.035 | -0.007 | 0 | 0.052 | 0.122 | 0.023 | -0.045 | -0.279 (active) |
| PIK3R1 (UniProt P27986) | -0.08 | -0.056 | -0.016 | -0.021 | -0.026 | 0.029 | -0.013 | 0.007 | 0.028 | 0.126 | -0.045 |
| PCYT1B (UniProt Q9Y5K3) | -0.019 | -0.007 | -0.218 | -0.03 | 0.043 | -0.038 | 0.077 | 0.084 | -0.231 | -0.025 | 0.057 |
| PEX16 isoform 2 (UniProt Q9Y5Y5) | 0.061 | -0.052 | -0.171 | -0.031 | 0.022 | 0.115 | -0.025 | 0.081 | 0.033 | -0.051 | -0.081 |
| PNN (UniProt Q9H307) | -0.018 | -0.24 | 0.053 | – | 0.021 | 0.045 | -0.124 | -0.077 | 0.106 | -0.446 (active) | 0.172 |
| PMPCA (UniProt Q10713) | -0.091 | -0.059 | -0.02 | -0.053 | -0.018 | -0.016 | -0.061 | 0.017 | 0.01 | 0.015 | -0.046 |
| PRKX (UniProt P51817) | – | – | -0.243 | – | – | – | 0.153 | – | – | – | – |
| PCNX1 (UniProt Q96RV3) | – | – | 0.042 | -0.043 | – | – | -0.11 | -0.237 | -0.14 | -0.269 | 0.179 |
| PSMD8 (UniProt K7ERW6) | – | – | – | -0.417 | – | – | – | – | – | – | – |

| Target | log2 fold change [1] | log2 fold change [2] | log2 fold change [3] | log2 fold change [4] | log2 fold change [5] | log2 fold change [6] | log2 fold change [7] | log2 fold change [8] | log2 fold change [9] | log2 fold change [10] | log2 fold change [11] |
| --- | --- | --- | --- | --- | --- | --- | --- | --- | --- | --- | --- |
| PIM1 isoform 2 (UniProt P11309) | – | – | 0.388 | – | – | -0.123 | 0.575 | – | – | – | – |
| PRR14L (UniProt Q5THK1) | – | -0.205 | – | -0.176 | – | -0.009 | – | – | – | – | – |
| PTEN isoform 2 (UniProt P60484) | – | – | – | – | – | 0.024 | – | 0.089 | – | 0.066 | 0.025 |
| PPP1R12C (UniProt Q9BZL4) | -0.151 | – | -0.031 | -0.022 | 0.072 | 0.487 | 0.122 | -0.008 | -0.073 | -0.278 | 0.038 |
| PUM1 (UniProt Q14671) | – | 0.058 | – | – | – | -0.037 | – | – | – | – | – |
| PCBP2 (UniProt F8VZX2) | – | – | 0.158 | – | – | – | 0.193 | – | – | – | – |
| PHC3 isoform 7 (UniProt Q8NDX5) | 0.158 | – | -0.125 | – | 0.1 | – | -0.018 | 0.172 | 0.567 (active) | -0.014 | -0.215 |
| PDE4A (UniProt P27815) | – | -0.67 (active) | – | 0.047 | – | – | – | – | -0.017 | – | – |
| PTP4A3 (UniProt O75365) | – | – | – | -0.105 | – | – | – | – | – | – | – |
| PPP2R5C isoform 2 (UniProt Q13362) | – | – | -0.183 | – | – | – | -0.064 | 0.069 | – | 0.105 | -0.041 |
| PUF60 isoform 2 (UniProt Q9UHX1) | – | 0.024 | -0.137 | 0.21 | – | – | 0.069 | – | – | – | – |
| PDSS2 (UniProt Q86YH6) | -0.108 | -0.015 | – | 0.011 | -0.009 | 0.041 | – | 0.018 | 0.026 | -0.029 | -0.152 |
| PRKD2 (UniProt M0R346) | -0.279 | – | – | – | 0.032 | 0.021 | – | – | -0.15 | – | – |
| PIGH (UniProt Q14442) | – | -0.021 | -0.087 | -0.021 | – | 0.18 | 0.093 | 0.031 | -0.128 | -0.05 | -0.034 |
| PSMB9 (UniProt P28065) | -0.122 | -0.102 | – | 0.029 | -0.118 | 0.086 | – | -0.028 | -0.061 | 0 | -0.251 |
| PSD3 (UniProt Q9NYI0) | – | -0.262 (active) | -0.14 | -0.113 | – | – | -0.095 | 0.017 | – | -0.02 | -0.013 |
| PEX5 isoform 4 (UniProt P50542) | 0.019 | 0.002 | – | 0.041 | 0 | – | – | – | 0.163 | – | – |
| PPP2R5B (UniProt Q15173) | – | 0.017 | -0.167 | -0.006 | – | 0.112 | 0 | 0.122 | – | 0.127 | -0.321 |
| PCF11 (UniProt O94913) | – | -0.047 | -0.333 | -0.179 | – | -0.04 | -0.113 | 0.001 | – | 0.112 | -0.745 (active) |
